Source: PubChem (National Center for Advancing Translational Sciences (NCATS))
A selection: hits, their analogues and other compounds. The true share with any hit is near 6.4%.
RORgamma inh – inhibitors of mouse ROR gamma transcriptional activity. Drosophila S2 Gal4-RORgamma UAS-luciferase reporter, 20 h. Potency, µM (titrated, usually from 53.6 µM), for inactives: at the highest dose activity change, negative = inhibition, usual class: inhibitors. 310,000 tested, 5.4% active. AID 2551; note: nearly all actives have a fitted effect of over 60% in size
Target sequence (P51450 whole entry, looked up, the tested form may be a part): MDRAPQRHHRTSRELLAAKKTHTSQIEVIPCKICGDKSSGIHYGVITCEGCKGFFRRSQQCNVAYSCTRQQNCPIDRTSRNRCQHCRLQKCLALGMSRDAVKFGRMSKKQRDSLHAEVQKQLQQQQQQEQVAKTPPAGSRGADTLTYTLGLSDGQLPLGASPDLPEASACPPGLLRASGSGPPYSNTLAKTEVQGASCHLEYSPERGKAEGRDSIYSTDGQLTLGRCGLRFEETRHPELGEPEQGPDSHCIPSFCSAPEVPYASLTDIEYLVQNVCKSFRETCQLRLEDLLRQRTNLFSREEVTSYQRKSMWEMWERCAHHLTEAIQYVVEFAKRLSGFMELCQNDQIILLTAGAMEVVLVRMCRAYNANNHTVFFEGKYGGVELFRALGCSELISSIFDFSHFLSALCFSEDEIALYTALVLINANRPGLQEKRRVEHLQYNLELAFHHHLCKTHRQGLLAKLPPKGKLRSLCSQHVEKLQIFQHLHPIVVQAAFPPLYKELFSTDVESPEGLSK
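Using a luciferase readout, inhibitors were identified by reduced reporter activity in Drosophila cells coexpressing a copper-inducible Gal4–ROR gamma fusion and UAS-driven Photinus luciferase, incubated 20 hr after 700 uM copper sulfate.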
VP16 counter – inhibits Gal4-VP16 luciferase reporter, ROR gamma counter-screen | Drosophila S2 Gal4-VP16 UAS-luciferase, luminescence, 20 h | Potency, µM (highest dose often 53.6 µM), without a hit: at the highest dose activity, negative = inhibition, hits mostly inhibitors | 310,000 tested, 3.5% active;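 note: Gal4-VP16 expression switched on by copper sulfate through the metallothionein promoter; nearly all actives have a fitted effect of over 50% in size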
KinaseGlo FLuc – Kinase-Glo luciferase inhibition (counter-screen); Q27757; Kinase-Glo luciferase, ATP luminescence, 8 min; Potency, µM (highest dose often 38.3 µM), inactives show top-dose activity change, negative = inhibition, hits mostly inhibitors; 200,000 tested, 0.28% active; note: nearly all actives have a fitted effect of over 60% in size
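Kinase-Glo luciferase light output from ATP and luciferin was measured with 10 uM ATP, within the enzyme's linear range. Buffer: 50 mM imidazole pH 7.2, 50 mM KCl, 7 mM MgCl2, 0.01% Tween 20, 0.05% BSA; luminescence read after 8 min at ambient temperature.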
An asterisk follows results filed as active; ? = inconclusive; . = not tested or not shown; [ ] = remark or other dose. Calls come from the whole dose curve; as a rule, active = well fitted curve in the direction sought with a large enough effect; inconclusive = small, poorly fitted or top-dose-only effect, or another doubt; inactive = no such curve, though single readings can be large; an effect the other way counts as inactive or inconclusive. % is set by controls: 0 for no effect and ±100 for the full control effect; potency is the fitted concentration of half-maximal effect.

SMILES	RORgamma inh	VP16 counter	KinaseGlo FLuc
COC(=O)NC(CCc1ccccc1)C(C(=O)OC)C(=O)OC (configuration not stated)	-7%	0%	-6%
CC(c1ccccc1)n1c(-c2ccc(C(C)(C)C)cc2)n[nH]c1=S (configuration not stated)	7.1µM*	7.1µM*	.
Cc1ccccc1NC1=NC(=S)N(c2ccccc2)C12CCCCC2	3.5µM*	?	1%
CCOc1ccc(-n2c(N)c(-c3nc4ccccc4n3C)c3nc4ccccc4nc32)cc1	1µM*	1.3µM*	1%
CCOc1ccc(C(=O)N/N=C/c2ccc(SC)cc2)cc1	-34%	-19%	1%
C[C@@H](CCc1ccc(O)cc1)NCCc1ccc(O)c(O)c1	-23%	-4%	-3%
CCCn1nc(NC(=O)c2cccs2)c2cc3cc(C)ccc3nc21	12%	-8%	.
COc1cc(C(=O)OCC(=O)c2cc(C)n(C)c2C)cc(OC)c1OC	-1%	-3%	-2%
Brc1ccc2ncnc(NCc3ccccc3)c2c1	?	?	17%
CCCn1c(=S)[nH]c2cc(OC)c(OC)cc2c1=O	3.2µM*	7.9µM*	2%
O=C(N/N=C/c1cccc(Oc2ccccc2)c1)c1ccncc1	?	?	-2%
Cn1cccc1/C=N/n1c(-c2ccc(C(C)(C)C)cc2)n[nH]c1=S	2.2µM*	?	-1%
Cc1cccc(N2C(=O)CC(Sc3ccccc3C(=O)O)C2=O)c1 (configuration not stated)	?	5µM*	0%
CN(C)S(=O)(=O)c1cccc2c1C(=O)c1ccccc1C2=O	-33%	-5%	-7%
CCc1ccc(NC(=O)/C(C#N)=C/c2cn(CC(=O)O)c3ccccc23)cc1	-9%	6%	4%
Cc1ccc([N+](=O)[O-])cc1NC(=S)NC(=O)CC(C)(C)C	6.3µM*	22µM*	-2%
Cc1cc(SCC#N)n2nc(C)c(-c3ccccc3)c2n1	1.3µM*	2.5µM*	1%
CNc1nc(N/N=C/c2ccc([N+](=O)[O-])cc2)nc(Nc2ccccc2)n1	-22%	?	-1%
c1ccc2[nH]c(NCc3ccc4c(c3)OCO4)nc2c1	-33%	-18%	-3%
COc1cc(CNS(=O)(=O)c2ccc3c(c2)CC(C)N3C(C)=O)cc(OC)c1OC (configuration not stated)	29%	22µM*	.
C[C@H](O/N=C1/[C@H]2O[C@@H]2[C@@H](O)[C@H]2[C@H]1CCn1c(=O)n(-c3ccccc3)c(=O)n12)c1cn([C@H]2COC[C@H]2O)nn1	0%[10 µM]	-13%[10 µM]	.
Cn1c(-c2ccc(F)cc2)cnc1SCC(=O)N1CCCc2ccccc21	-22%	1%	2%
Nc1[nH]c(N=NC(=O)c2ccccc2O)c2ccccc12	?	?	-10%
COc1cc(C(=O)OCc2cc(=O)oc3c(C)c(C)ccc23)ccc1OC(F)F	?	-6%	.
N#C/C(=C(/O)COC(=O)CCCNC(=O)c1ccc(Cl)cc1)c1nc2ccccc2[nH]1	11µM*	?	-9%
SMILES	RORgamma inh	VP16 counter	KinaseGlo FLuc
CC(C)c1nnc(NC(=O)CCC(=O)N2CCC(Cc3ccccc3)CC2)s1	21%	7%	.
CC(C)(C)c1ccc(OCC(=O)N2CCN(c3ncccn3)CC2)cc1	10%	2%	.
NC(=O)NNc1ncc(C(F)(F)F)cc1Cl	7%	-12%	-2%
Cc1cccc(N2C(=O)C(Cc3ccccc3)NC2=S)c1 (configuration not stated)	?	?	1%
CC(=O)OC[C@@H]1O[C@H](CCON=C(C)C)C=C[C@@H]1OC(C)=O	0%[10 µM]	-7%[10 µM]	.
Cc1cc(C)c2c(NC(=O)CCl)nn(C)c2n1	-21%	?	-2%
COc1cc(/C=N/N=C(/N)c2nonc2N)cc(Br)c1OCc1ccccc1C	?	?	-3%
CC(=O)N1CCc2cc(S(=O)(=O)NCCCN3CCC(C)CC3)ccc21	-24%	8%	.
O=C(CCC(=O)N/N=C/c1ccccc1O)NCc1ccccc1	20µM*	-24%	0%
O=C(NNC(=S)NC(=O)c1cccnc1)c1ccc(F)cc1	16µM*	?	.
O=C(N/N=C/c1ccccn1)C(O)c1ccccc1 (configuration not stated)	3%	2%	.
Cc1ccccc1CN(C)C(C)C(=O)Nc1ccccc1F (configuration not stated)	8%	?	-2%
COc1ccc(C2c3[nH]c4ccccc4c3CCN2Cc2cccn2-c2ncccn2)cc1C (configuration not stated)	?	?	-2%
COc1ccc(/C=C/C(=O)NCC(=O)N/N=C/c2cc(Br)ccc2OC)cc1	36%	-8%	2%
COc1ccc2nc(NC(=O)CSc3ccccc3)sc2c1	1.6µM*	-14%	3%
Cc1ccc(C(=O)NC(=S)Nc2nc(-c3cccc([N+](=O)[O-])c3)cs2)c(Cl)c1	0%	10%	-1%
CCOc1ccc(C(=O)Nc2nc3ccccc3[nH]2)cc1OCC	1.4µM*	16µM*	-1%
CCn1c(=S)[nH]c2cc(C(=O)O)ccc21	-9%	-1%	2%
COc1ccc(N2CCN(C(=S)Nc3cccc(C)c3C)CC2)cc1	-34%	-4%	-6%
Nc1c(-c2n[nH]c(=S)n2-c2ccc(Cl)cc2Cl)cnn1-c1ccccc1	2.8µM*	-19%	.
COc1ccccc1C(CNC(=O)c1cccc(S(=O)(=O)Nc2ccc(C)cc2)c1)N(C)C (configuration not stated)	-2%	-14%	.
O=C(CCCOc1ccccc1)Nc1ccc(S(=O)(=O)Nc2ccccn2)cc1	-3%	-16%	-1%
O=C(CN(c1ccccn1)S(=O)(=O)c1ccccc1)N/N=C/c1cccc([N+](=O)[O-])c1	19%	0%	-1%
Cc1nc(Nc2ccc(C(=O)O)cc2)nc(Nc2ccc(C(=O)O)cc2)c1[N+](=O)[O-]	?	-7%	3%
Cc1ccccc1NC(=S)N(Cc1ccccc1)Cc1cccs1	10µM*	-9%	-1%
CCC(C)Oc1cc(-c2ccnc(Nc3cccc(Cl)c3)n2)ccn1 (configuration not stated)	-9%	-23%	.
Cc1ccc(-n2cc(CNCCCn3cccn3)c(-c3cccc(C)c3)n2)cc1	-35%	-6%	.
